According to paper PMC11062922 (Nature Chemical Biology, 2023):
Where two headings read alike, the source gives them in different places.

Assays:
Set-up in all cases: species or system human, MV4-11 + K-562 + COLO205 + SK-N-BE2 + OVCAR-8
AKT1 = settings: read-out: apparent Kd; compound concentrations:100 nM and 1000 nM (sheet 'Samples'); n = 1
AKT2 = settings: read-out: apparent Kd; compound concentrations:100 nM and 1000 nM (sheet 'Samples'); n = 1
ATM = settings: read-out: apparent Kd, n = 1
CIT = settings: read-out: apparent Kd; compound concentrations:100 nM and 1000 nM (sheet 'Samples'); n = 1
ERBB3 = settings: read-out: apparent Kd; compound concentrations:100 nM and 1000 nM (sheet 'Samples'); n = 1
GSK3A = settings: read-out: apparent Kd, n = 1
GSK3B = settings: read-out: apparent Kd, n = 1
LATS1 = settings: read-out: apparent Kd; compound concentrations:100 nM and 1000 nM (sheet 'Samples'); n = 1
MARK2 = settings: read-out: apparent Kd; compound concentrations:100 nM and 1000 nM (sheet 'Samples'); n = 1
MARK3 = settings: read-out: apparent Kd; compound concentrations:100 nM and 1000 nM (sheet 'Samples'); n = 1
MARK4 = settings: read-out: apparent Kd; compound concentrations:100 nM and 1000 nM (sheet 'Samples'); n = 1
PAK4 = settings: read-out: apparent Kd; compound concentrations:100 nM and 1000 nM (sheet 'Samples'); n = 1
PAK6 = settings: read-out: apparent Kd; compound concentrations:100 nM and 1000 nM (sheet 'Samples'); n = 1
PKN1 = settings: read-out: apparent Kd; compound concentrations:100 nM and 1000 nM (sheet 'Samples'); n = 1
PKN3 = settings: read-out: apparent Kd; compound concentrations:100 nM and 1000 nM (sheet 'Samples'); n = 1
PRKACA = settings: read-out: apparent Kd; compound concentrations:100 nM and 1000 nM (sheet 'Samples'); n = 1
PRKACB = settings: read-out: apparent Kd; compound concentrations:100 nM and 1000 nM (sheet 'Samples'); n = 1
PRKCD = settings: read-out: apparent Kd; compound concentrations:100 nM and 1000 nM (sheet 'Samples'); n = 1
PRKCQ = settings: read-out: apparent Kd, n = 1
PRKG1 = settings: read-out: apparent Kd; compound concentrations:100 nM and 1000 nM (sheet 'Samples'); n = 1
PRKX = settings: read-out: apparent Kd; compound concentrations:100 nM and 1000 nM (sheet 'Samples'); n = 1
TTN = settings: read-out: apparent Kd; compound concentrations:100 nM and 1000 nM (sheet 'Samples'); n = 1
EPHB2 = settings: read-out: apparent Kd; compound concentrations: 100 nM and 1000 nM (sheet 'Samples'), CATDS: 5.4073383937865198E-2; n = 1
EPHB4 = settings: read-out: apparent Kd; compound concentrations: 100 nM and 1000 nM (sheet 'Samples'), CATDS: 6.1726409917068299E-2; n = 1
ERCC2 = settings: read-out: apparent Kd; compound concentrations: 100 nM and 1000 nM (sheet 'Samples'), CATDS: 5.5764348636942303E-2; n = 1
GAK = settings: read-out: apparent Kd; compound concentrations: 100 nM and 1000 nM (sheet 'Samples'), CATDS: 5.4131734373928597E-2; n = 1
MAPK11 = settings: read-out: apparent Kd; compound concentrations: 100 nM and 1000 nM (sheet 'Samples'), CATDS: 5.3024764927667702E-2; n = 1
MAPK9 = settings: read-out: apparent Kd; compound concentrations: 100 nM and 1000 nM (sheet 'Samples'), CATDS: 4.8598107075800298E-2; n = 1
PIK3CD = settings: read-out: apparent Kd; compound concentrations: 100 nM and 1000 nM (sheet 'Samples'), CATDS: 0.17871618509773601; n = 1
PRKAG1 = settings: read-out: apparent Kd; compound concentrations: 100 nM and 1000 nM (sheet 'Samples'), CATDS: 0.16537945718140701; n = 1
RPS6KA6 = settings: read-out: apparent Kd; compound concentrations: 100 nM and 1000 nM (sheet 'Samples'), CATDS: 5.8254455151346002E-2; n = 1
SRC = settings: read-out: apparent Kd; compound concentrations: 100 nM and 1000 nM (sheet 'Samples'), CATDS: 5.8386134416648999E-2; n = 1
TNK1 = settings: read-out: apparent Kd; compound concentrations: 100 nM and 1000 nM (sheet 'Samples'), CATDS: 8.7272147556640506E-2; n = 1
TNK2 = settings: read-out: apparent Kd; compound concentrations: 100 nM and 1000 nM (sheet 'Samples'), CATDS: 6.9926040964812697E-2; n = 1
CDC7 = settings: read-out: apparent Kd; compound concentrations: 100 nM and 1000 nM (sheet 'Samples'), CATDS: 6.3073958864856297E-2; n = 1
CDK16 = settings: read-out: apparent Kd; compound concentrations: 100 nM and 1000 nM (sheet 'Samples'), CATDS: 0.118346075913056; n = 1
CDK2 = settings: read-out: apparent Kd; compound concentrations: 100 nM and 1000 nM (sheet 'Samples'), CATDS: 0.141708067448752; n = 1
CDKL5 = settings: read-out: apparent Kd; compound concentrations: 100 nM and 1000 nM (sheet 'Samples'), CATDS: 6.5208173112241197E-2; n = 1
CLK2 = settings: read-out: apparent Kd; compound concentrations: 100 nM and 1000 nM (sheet 'Samples'), CATDS: 8.0907286547203805E-2; n = 1
CLK4 = settings: read-out: apparent Kd; compound concentrations: 100 nM and 1000 nM (sheet 'Samples'), CATDS: 8.1638299421732605E-2; n = 1
CSNK2A1;CSNK2A3 = settings: read-out: apparent Kd; compound concentrations: 100 nM and 1000 nM (sheet 'Samples'), CATDS: 6.6778954653333403E-2; n = 1
CSNK2A2 = settings: read-out: apparent Kd; compound concentrations: 100 nM and 1000 nM (sheet 'Samples'), CATDS: 7.8455201722788401E-2; n = 1
ICK = settings: read-out: apparent Kd; compound concentrations: 100 nM and 1000 nM (sheet 'Samples'), CATDS: 7.9134779366863195E-2; n = 1
[1] = compound concentrations:100 nM and 1000 nM (sheet 'Samples')

Compound: CCn1c(-c2nonc2N)nc2c(C#CC(C)(C)O)ncc(OC[C@@H]3CCCN3)c21.O=C(O)C(F)(F)F [GSK614526A]
- potency estimated from few doses (AKT1): 1090 nM
- potency estimated from few doses (AKT2): 934 nM
- potency estimated from few doses (ATM; [1]): 303 nM
- potency estimated from few doses (CIT): 983 nM
- potency estimated from few doses (ERBB3): 1810 nM
- potency estimated from few doses (GSK3A; [1]): 365 nM
- potency estimated from few doses (GSK3B; [1]): 440 nM
- potency estimated from few doses (LATS1): 634 nM
- potency estimated from few doses (MARK2): 762 nM
- potency estimated from few doses (MARK3): 607 nM
- potency estimated from few doses (MARK4): 1040 nM
- potency estimated from few doses (PAK4): 66.7 nM
- potency estimated from few doses (PAK6): 821 nM
- potency estimated from few doses (PKN1): 215 nM
- potency estimated from few doses (PKN3): 150 nM
- potency estimated from few doses (PRKACA): 144 nM
- potency estimated from few doses (PRKACB): 510 nM
- potency estimated from few doses (PRKCD): 2140 nM
- potency estimated from few doses (PRKCQ; [1]): 1170 nM
- potency estimated from few doses (PRKG1): 69.9 nM
- potency estimated from few doses (PRKX): 1.38 nM
- potency estimated from few doses (TTN): 544 nM

Compound: CC(C)(O)CCc1cccc(C(=O)c2cnn(-c3ccc(F)cc3)c2N)c1 [RO3200935-000]
- potency estimated from few doses (ATM; compound concentrations: 100 nM and 1000 nM (sheet 'Samples'), CATDS: 0.124711216224064): 182 nM
- potency estimated from few doses (EPHB2): 1310 nM
- potency estimated from few doses (EPHB4): 862 nM
- potency estimated from few doses (ERCC2): 1180 nM
- potency estimated from few doses (GAK): 1300 nM
- potency estimated from few doses (MAPK11): 1400 nM
- potency estimated from few doses (MAPK9): 1970 nM
- potency estimated from few doses (PIK3CD): 101 nM
- potency estimated from few doses (PRKAG1): 114 nM
- potency estimated from few doses (PRKCQ; compound concentrations: 100 nM and 1000 nM (sheet 'Samples'), CATDS: 0.173893551056024): 105 nM
- potency estimated from few doses (RPS6KA6): 1020 nM
- potency estimated from few doses (SRC): 1020 nM
- potency estimated from few doses (TNK1): 366 nM
- potency estimated from few doses (TNK2): 615 nM

Compound: NS(=O)(=O)c1ccc(N/N=C2\C(=O)Nc3ccc(C(=O)NCCCn4ccnc4)cc32)cc1 [GW290597X]
- potency estimated from few doses (ATM; compound concentrations: 100 nM and 1000 nM (sheet 'Samples'), CATDS: 0.20887249405767599): 232 nM
- potency estimated from few doses (CDC7): 2220 nM
- potency estimated from few doses (CDK16): 550 nM
- potency estimated from few doses (CDK2): 409 nM
- potency estimated from few doses (CDKL5): 2010 nM
- potency estimated from few doses (CLK2): 1150 nM
- potency estimated from few doses (CLK4): 1130 nM
- potency estimated from few doses (CSNK2A1;CSNK2A3): 1870 nM
- potency estimated from few doses (CSNK2A2): 1240 nM
- potency estimated from few doses (GSK3A; compound concentrations: 100 nM and 1000 nM (sheet 'Samples'), CATDS: 7.3699312386452706E-2): 1440 nM
- potency estimated from few doses (GSK3B; compound concentrations: 100 nM and 1000 nM (sheet 'Samples'), CATDS: 7.1527025569737807E-2): 1550 nM
- potency estimated from few doses (ICK): 1210 nM
